Test results as given in the supplement of paper PMC10515830.
Structures can show the parent of a compound that is named as a salt.

How the values were obtained:
Settings in all cases: 10 µM; exposure time 6 h
[1] = tested on: Danio rerio larvae (5 dpf); experiment: difference in excitability vs DMSO (percentage points); higher = more excitable than DMSO
Procedure, shortened: (§1)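 Wild-type zebrafish larvae at 5 dpf were kept in 96-well plates and exposed for 6 h to 100 µL egg water holding library compound at a final concentration of 10 µM. From 3 h into exposure, the plates were held at 28.5 ℃ and photographed every 6 s through a 3-h programme of moving lines and 100 ms, 400Hz tones. Each behaviour was scored by Z-LaP Tracker, a DeepLabCut model, and averaged over 48 larvae per compound. Every value gives the compound mean minus the vehicle control mean, in percentage points.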

[2] = tested on: Danio rerio larvae (5 dpf); experiment: difference in startle response vs DMSO (percentage points); higher = stronger startle than DMSO
Procedure, shortened: as §1

[3] = tested on: Danio rerio larvae (5 dpf); experiment: difference in activity during first hour vs DMSO (percentage points); higher = more activity than DMSO
Procedure, shortened: as §1

[4] = tested on: Danio rerio larvae (5 dpf); experiment: difference in habituation to acoustic stimuli vs DMSO (percentage points); higher = more habituation than DMSO
Procedure, shortened: as §1

[5] = tested on: Danio rerio larvae (5 dpf); experiment: difference in combined optomotor response to red, green and blue moving lines vs DMSO (percentage points); higher = stronger optomotor response than DMSO
Procedure, shortened: as §1

Structure (SMILES)	difference in excitability [1]	difference in startle response [2]	difference in activity during first hour [3]	difference in habituation to acoustic stimuli [4]	difference [5]
COc1ccc2[nH]c([S@@+]([O-])Cc3ncc(C)c(OC)c3C)nc2c1 [Esomeprazole Magnesium]	8.33	7.11	4.64	-0.745	5.95
C=C1/C(=C\C=C2/CCC[C@]3(C)[C@@H]([C@H](C)/C=C/[C@H](C)C(C)C)CC[C@@H]23)C[C@@H](O)C[C@@H]1O [1-hydroxy Vitamin D2]	1.72	-1.97	2.97	0.874	6.19
NC(=O)c1cn(Cc2c(F)cccc2F)nn1 [Rufinamide]	3.01	4.27	8.13	0.975	7.5
COc1cccc(N2CCN(C3=Nc4c(F)cccc4[C@H](CC(=O)O)N3c3cc(C(F)(F)F)ccc3OC)CC2)c1 [Letermovir]	9.24	-3.2	13.2	-5.75	-3.3
CCCCc1oc2ccccc2c1C(=O)c1cc(I)c(OCCN(CC)CC)c(I)c1 [Amiodarone (hydrochloride)]	8.93	-3.14	8.93	-15.9	-11.8
C=C[C@]1(C)C[C@@H](OC(=O)CS[C@@H]2C[C@H]3CC[C@@H](C2)N3C)[C@]2(C)[C@H](C)CC[C@]3(CCC(=O)[C@H]32)[C@@H](C)[C@@H]1O [Retapamulin]	25.1	5.21	-2.58	1.86	5.67
Clc1ccc2c(c1)CCc1cccnc1C2=C1CCNCC1 [Desloratadine]	10.4	3.48	2.87	-2.42	1.86
CCC[C@@H]1C[C@@H](C(=O)N[C@@H]([C@H]2O[C@H](SC)[C@H](O)[C@@H](O)[C@H]2O)[C@H](C)Cl)N(C)C1 [Clindamycin]	-2.97	2.68	-14.7	4.82	-4.05
OCCOCCN1CCN(C2=Nc3ccccc3Sc3ccccc32)CC1 [Quetiapine (hemifumarate)]	-1.54	-3.79	16.8	-4.99	10.6
CC(C)(C)NC(=O)[C@@H]1C[C@@H]2CCCC[C@@H]2CN1C[C@@H](O)[C@H](Cc1ccccc1)NC(=O)[C@H](CC(N)=O)NC(=O)c1ccc2ccccc2n1 [Saquinavir (mesylate)]	9.2	-1.02	0.593	0.0845	-1.01
CNC(=O)c1ccccc1Sc1ccc2c(/C=C/c3ccccn3)n[nH]c2c1 [Axitinib]	4.07	1.36	-1.06	-0.505	6.84
COC(=O)[C@@H]1CC2=CC(=O)CC[C@]2(C)[C@@]23O[C@@H]2C[C@@]2(C)[C@@H](CC[C@@]24CCC(=O)O4)[C@H]13 [Eplerenone]	2.31	-5.25	4.97	4.87	4.83
Cc1cc2nc3c(=O)[nH]c(=O)nc-3n(C[C@H](O)[C@H](O)[C@H](O)COP(=O)(O)O)c2cc1C [Riboflavin 5'-monophosphate (sodium salt hydrate)]	-1.24	-0.41	13.4	5.95	-0.41
Nc1ccn([C@@H]2O[C@H](CO)[C@@H](O)[C@@H]2O)c(=O)n1 [Cytarabine]	1.17	-0.992	-3.96	-4.77	3.66
CCCNC(C)C(=O)Nc1c(C)csc1C(=O)OC (stereo not given) [Articaine (hydrochloride)]	2.22	-2.43	5.22	0.219	-0.0299
CCCCCCOC(=O)NC(=N)c1ccc(NCc2nc3cc(C(=O)N(CCC(=O)OCC)c4ccccn4)ccc3n2C)cc1 [Dabigatran etexilate]	7.34	2.07	-7.27	0.895	2.07
CS(=O)(=O)OCCCCOS(C)(=O)=O [Busulfan]	1.08	2.56	2.59	2.63	3.07
CN(C)[C@@H]1C(O)=C(C(N)=O)C(=O)[C@@]2(O)C(O)=C3C(=O)c4c(O)ccc(Cl)c4[C@@H](O)[C@H]3C[C@@H]12 [Demeclocycline (hydrochloride)]	12.9	-2.29	4.59	7.81	2.94
CCN(CC)CCOc1ccc(C(=C(Cl)c2ccccc2)c2ccccc2)cc1 [Clomiphene (citrate)]	-9.14	5.47	-4.03	-5.11	-16.4
COc1ccc2c(O[C@@H]3C[C@H]4C(=O)N[C@]5(C(=O)NS(=O)(=O)C6CC6)C[C@H]5/C=C\CCCCN(C)C(=O)[C@@H]4C3)cc(-c3nc(C(C)C)cs3)nc2c1C [Simeprevir (sodium salt)]	13.8	-3.43	25.2	3.8	8.38
CN(C)CCC(c1ccc(Cl)cc1)c1ccccn1 (stereo not given) [Chlorpheniramine (maleate)]	1.12	-4.13	-11.1	-6.14	-4.02
CC(C)[C@H](N)C(=O)OCC(CO)OCn1cnc2c(=O)nc(N)[nH]c21 (stereo not given in full) [Valganciclovir (hydrochloride)]	-0.104	2.52	-5.18	1.35	3.33
COC(=O)[C@H]1[C@H]2C[C@@H]3c4[nH]c5cc(OC)ccc5c4CCN3C[C@H]2C[C@@H](OC(=O)c2cc(OC)c(OC)c(OC)c2)[C@@H]1OC [Reserpine]	24.6	-7.69	9.27	-7.61	-10.4

Structure (SMILES)	difference in excitability [1]	difference in startle response [2]	difference in activity during first hour [3]	difference in habituation to acoustic stimuli [4]	difference [5]
CN(C)C(=O)C(CCN1CCC(O)(c2ccc(Cl)cc2)CC1)(c1ccccc1)c1ccccc1 [Loperamide (hydrochloride)]	20.6	4.43	29.3	-9.2	-2.52
CCOC(=O)[C@H](CCc1ccccc1)N[C@H]1CCc2ccccc2N(CC(=O)O)C1=O [Benazepril (hydrochloride)]	7.01	3.34	-2.03	-3.43	-7.74
Cc1ccc(NC(=O)c2ccc(CN3CCN(C)CC3)cc2)cc1Nc1nccc(-c2cccnc2)n1 [Imatinib (mesylate)]	13.1	1.01	-9.06	5.17	-1.23
CCc1nc(N)nc(N)c1-c1ccc(Cl)cc1 [Pyrimethamine]	12.2	1.26	9.34	-3.84	5.09
O=C(O)CCNC(=O)c1ccc(/N=N/c2ccc(O)c(C(=O)O)c2)cc1 [Balsalazide]	4.51	9.09	15	1.8	4.25
CCN(CC)C(=O)C1(c2ccccc2)CC1CN (stereo not given) [Milnacipran (hydrochloride)]	16	-4.41	-15.2	1.78	-3.7
CC(=O)OC(C)C[N+](C)(C)C (stereo not drawn) [Acetyl-β-methylcholine (chloride)]	1.77	1.22	3.93	15	1.43
O=C1CN(/N=C/c2ccc(-c3ccc([N+](=O)[O-])cc3)o2)C(=O)N1 [Dantrolene (sodium salt)]	9.39	1.23	-7.55	0.0919	0.433
CC(C)[N+](C)(CCOC(=O)C1c2ccccc2Oc2ccccc21)C(C)C [Propantheline (bromide)]	4.4	5.21	4.15	4.81	5.08
O=C1c2cccc3c2[C@H](CCC3)CN1[C@@H]1CN2CCC1CC2 [Palonosetron (hydrochloride)]	16.7	-3.75	19.7	2.14	4.37
CNCc1ccc(-c2[nH]c3cc(F)cc4c3c2CCNC4=O)cc1 [Rucaparib]	15.9	5.43	-11	15.7	11
CN(C)CCCN1c2ccccc2Sc2ccc(Cl)cc21 [Chlorpromazine (hydrochloride)]	12.6	-0.58	13.4	-8.52	6.64
COc1ccc(CC2c3cc(OC)c(OC)cc3CC[N+]2(C)CCC(=O)OCCCCCOC(=O)CC[N+]2(C)CCc3cc(OC)c(OC)cc3C2Cc2ccc(OC)c(OC)c2)cc1OC (stereo not given) [Atracurium (besylate)]	5.62	-4.13	-9.46	-3.02	-3.83
NCCc1ccc(O)c(O)c1 [Dopamine (hydrochloride)]	4.19	-3.68	12.6	4.17	2.15
COCCCOc1ccnc(C[S+]([O-])c2nc3ccccc3[nH]2)c1C (stereo not given) [Rabeprazole (sodium salt)]	2.22	-0.57	7.69	-4.65	15.4
COc1ccc(OC)c(C(O)CNC(=O)CN)c1 (stereo not given) [Midodrine (hydrochloride)]	7.59	-5.94	6.73	0.23	5.44
CC1(C)O[C@@H]2C[C@H]3[C@@H]4C[C@H](F)C5=CC(=O)C=C[C@]5(C)[C@H]4[C@@H](O)C[C@]3(C)[C@]2(C(=O)CO)O1 [Flunisolide]	4.3	-3.48	6.73	1.9	3.28
Cc1[nH]c(=O)c(C#N)cc1-c1ccncc1 [Milrinone]	-4.22	-1.03	2.14	0.444	8.34
CC(=O)O[C@H]1C(=O)[C@@]2(C)[C@H]([C@H](OC(=O)c3ccccc3)[C@]3(O)C[C@H](OC(=O)[C@H](O)[C@@H](NC(=O)c4ccccc4)c4ccccc4)C(C)=C1C3(C)C)[C@]1(OC(C)=O)CO[C@@H]1C[C@@H]2O [Paclitaxel]	-11.7	-1.74	-4.46	3.51	-2.9
OCCN1CCN(CCCN2c3ccccc3Sc3ccc(C(F)(F)F)cc32)CC1 [Fluphenazine (hydrochloride)]	23.3	5.93	15.6	-10.4	-5.63
C[C@@H]1C/C=C/C=C/C=C/C=C/[C@H](O[C@@H]2O[C@H](C)[C@@H](O)[C@H](N)[C@@H]2O)C[C@@H]2O[C@](O)(C[C@@H](O)C[C@H]3O[C@@H]3/C=C/C(=O)O1)C[C@H](O)[C@H]2C(=O)O [Natamycin]	2.79	-1.51	0.445	3.82	3.97
OCc1cc(C(O)CNCCCCCCOCCCCc2ccccc2)ccc1O (stereo not given) [Salmeterol (xinafoate)]	12.9	-5.05	20.1	-7.62	7.79
